From PubChem BioAssay AID1159580 (chemical genetic matrix, 2015)
In all, about 5,500 compounds went through this assay and about 2,000 (36%) were called active. Another 18% or so got no clear call; they are omitted. No stated cut-off is given here; in the data, active means normalized growth mostly below about 0.91 (no sharp cut-off); inconclusive means no clear call, values can overlap the other calls; inactive means mostly above about 0.92. This is one part of the list.

Assay: chemical genetic growth profiling, strain panel (AID 1159580);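 further: tested at 20 µM; growth read once vehicle control cultures reached saturation at 30 °C; 1 = growth at the plate median or of vehicle wells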
Conditions: growth OD

Measured: normalized growth

NC1C[C@H]1c1ccccc1 (some centres not stated)
inactive: S. cerevisiae deletion strains, locus YJR075W, strain HOC1, stronger effect = lower value 0.998 | S. cerevisiae deletion strains, locus YKL009W, strain mrt4, stronger effect = lower value 0.989 | S. cerevisiae deletion strains, locus YKL068W, stronger effect = lower value 0.992 | S. cerevisiae deletion strains, locus YKL085W, strain MDH1 (second series), stronger effect = lower value 0.987 | S. cerevisiae deletion strains, locus YKL085W, strain MDH1, stronger effect = lower value 0.987 | S. cerevisiae deletion strains, locus YKL160W, strain elf1, stronger effect = lower value 0.964 | S. cerevisiae deletion strains, locus YKL190W, strain CNB1, stronger effect = lower value 1.01 | S. cerevisiae deletion strains, locus YKR001C, strain vps1, stronger effect = lower value 0.98 | S. cerevisiae deletion strains, locus YKR026C, strain gcn3, stronger effect = lower value 0.984 | S. cerevisiae deletion strains, locus YKR091W, strain srl3, stronger effect = lower value 0.979 | S. cerevisiae deletion strains, locus YLL001W, strain dnm1, stronger effect = lower value 0.977 | S. cerevisiae deletion strains, locus YLL026W, stronger effect = lower value 0.996 | S. cerevisiae deletion strains, locus YLL041C, strain sdh2, stronger effect = lower value 1 | S. cerevisiae deletion strains, locus YLR027C, strain aat2, stronger effect = lower value 0.987 | S. cerevisiae deletion strains, locus YLR039C, strain RIC1, stronger effect = lower value 1.01 | S. cerevisiae deletion strains, locus YLR058C, strain SHM2, stronger effect = lower value 1.01 | S. cerevisiae deletion strains, locus YLR102C, strain apc9, stronger effect = lower value 0.985 | S. cerevisiae deletion strains, locus YLR113W, strain HOG1, stronger effect = lower value 0.981 | S. cerevisiae deletion strains, locus YLR221C, strain rsa3, stronger effect = lower value 1.01 | S. cerevisiae deletion strains, locus YLR258W, strain gsy2, stronger effect = lower value 0.981 | S. cerevisiae deletion strains, locus YLR262C, strain YPT6 (second series), stronger effect = lower value 0.974 | S. cerevisiae deletion strains, locus YLR262C, strain YPT6, stronger effect = lower value 1.03 | S. cerevisiae deletion strains, locus YLR268W, strain sec22, stronger effect = lower value 0.963 | S. cerevisiae deletion strains, locus YLR320W, strain mms22, stronger effect = lower value 1.02 | S. cerevisiae deletion strains, locus YLR330W, strain CHS5, stronger effect = lower value 1.01 | S. cerevisiae deletion strains, locus YLR342W, strain FKS1 (second series), stronger effect = lower value 0.987 | S. cerevisiae deletion strains, locus YLR342W, strain FKS1, stronger effect = lower value 0.973 | S. cerevisiae deletion strains, locus YLR357W, strain rsc2, stronger effect = lower value 0.939 | S. cerevisiae deletion strains, locus YLR370C, strain arc18, stronger effect = lower value 0.989 | S. cerevisiae deletion strains, locus YLR371W, strain rom2, stronger effect = lower value 0.972 | S. cerevisiae deletion strains, locus YLR384C, strain iki3, stronger effect = lower value 0.989 | S. cerevisiae deletion strains, locus YLR418C, strain cdc73, stronger effect = lower value 0.962 | S. cerevisiae deletion strains, locus YML016C, strain PPZ1, stronger effect = lower value 1.01 | S. cerevisiae deletion strains, locus YML032C, strain rad52, stronger effect = lower value 0.985 | S. cerevisiae deletion strains, locus YML120C, strain ndi1, stronger effect = lower value 1.01 | S. cerevisiae deletion strains, locus YML124C, strain tub3, stronger effect = lower value 0.987 | S. cerevisiae deletion strains, locus YMR058W, strain fet3, stronger effect = lower value 1 | S. cerevisiae deletion strains, locus YMR078C, strain ctf18, stronger effect = lower value 0.981 | S. cerevisiae deletion strains, locus YMR125W, strain sto1, stronger effect = lower value 0.939 | S. cerevisiae deletion strains, locus YMR129W, stronger effect = lower value 0.998 | S. cerevisiae deletion strains, locus YMR205C, strain PFK2, stronger effect = lower value 1.02 | S. cerevisiae deletion strains, locus YMR223W, strain ubp8, stronger effect = lower value 0.98 | S. cerevisiae deletion strains, locus YMR231W, strain pep5, stronger effect = lower value 0.975 | S. cerevisiae deletion strains, locus YMR263W, strain SAP30, stronger effect = lower value 1 | S. cerevisiae deletion strains, locus YMR307W, strain GAS1, stronger effect = lower value 0.945 | S. cerevisiae deletion strains, locus YNL067W, strain RPL9B, stronger effect = lower value 1.01 | S. cerevisiae deletion strains, locus YNL071W, strain lat1, stronger effect = lower value 0.984 | S. cerevisiae deletion strains, locus YNL128W, strain TEP1, stronger effect = lower value 1.02 | S. cerevisiae deletion strains, locus YNL153C, strain GIM3, stronger effect = lower value 0.989 | S. cerevisiae deletion strains, locus YNL183C, strain NPR1, stronger effect = lower value 0.933 | S. cerevisiae deletion strains, locus YNL209W, strain ssb2, stronger effect = lower value 0.977 | S. cerevisiae deletion strains, locus YNL233W, strain BNI4, stronger effect = lower value 0.993 | S. cerevisiae deletion strains, locus YNL248C, strain rpa49, stronger effect = lower value 0.929 | S. cerevisiae deletion strains, locus YNL250W, strain rad50, stronger effect = lower value 0.973 | S. cerevisiae deletion strains, locus YNL271C, strain bni1, stronger effect = lower value 0.987 | S. cerevisiae deletion strains, locus YNL298W, strain CLA4, stronger effect = lower value 0.987 | S. cerevisiae deletion strains, locus YNL307C, strain MCK1, stronger effect = lower value 0.988 | S. cerevisiae deletion strains, locus YNL322C, strain KRE1 (second series), stronger effect = lower value 0.98 | S. cerevisiae deletion strains, locus YNL322C, strain KRE1, stronger effect = lower value 1.01 | S. cerevisiae deletion strains, locus YNR049C, strain mso1, stronger effect = lower value 0.989 | S. cerevisiae deletion strains, locus YNR052C, strain pop2, stronger effect = lower value 0.995 | S. cerevisiae deletion strains, locus YOL006C, strain TOP1, stronger effect = lower value 1.05 | S. cerevisiae deletion strains, locus YOL012C, strain htz1 0.845 | S. cerevisiae deletion strains, locus YOL147C, strain pex11, stronger effect = lower value 0.983 | S. cerevisiae deletion strains, locus YOR001W, strain rrp6, stronger effect = lower value 1.02 | S. cerevisiae deletion strains, locus YOR061W, strain CKA2, stronger effect = lower value 1.01 | S. cerevisiae deletion strains, locus YOR069W, strain VPS5, stronger effect = lower value 1.01 | S. cerevisiae deletion strains, locus YOR070C, strain gyp1, stronger effect = lower value 0.992 | S. cerevisiae deletion strains, locus YOR080W, strain dia2, stronger effect = lower value 0.993 | S. cerevisiae deletion strains, locus YOR083W, strain WHI5, stronger effect = lower value 0.934 | S. cerevisiae deletion strains, locus YOR106W, strain vam3, stronger effect = lower value 0.99 | S. cerevisiae deletion strains, locus YOR136W, strain idh2, stronger effect = lower value 0.982 | S. cerevisiae deletion strains, locus YOR144C, strain elg1, stronger effect = lower value 0.988 | S. cerevisiae deletion strains, locus YOR184W, strain ser1, stronger effect = lower value 0.994 | S. cerevisiae deletion strains, locus YOR231W, strain MKK1, stronger effect = lower value 0.986 | S. cerevisiae deletion strains, locus YOR265W, strain rbl2, stronger effect = lower value 0.99 | S. cerevisiae deletion strains, locus YOR270C, strain vph1, stronger effect = lower value 0.997 | S. cerevisiae deletion strains, locus YOR290C, strain snf2, stronger effect = lower value 0.964 | S. cerevisiae deletion strains, locus YOR316C, strain cot1, stronger effect = lower value 0.988 | S. cerevisiae deletion strains, locus YPL051W, strain arl3, stronger effect = lower value 0.983 | S. cerevisiae deletion strains, locus YPL055C, strain LGE1, stronger effect = lower value 1 | S. cerevisiae deletion strains, locus YPL078C, strain atp4, stronger effect = lower value 0.975 | S. cerevisiae deletion strains, locus YPL106C, strain sse1, stronger effect = lower value 0.961 | S. cerevisiae deletion strains, locus YPL240C, strain hsp82, stronger effect = lower value 1.02 | S. cerevisiae deletion strains, locus YPL241C, strain CIN2, stronger effect = lower value 1 | S. cerevisiae deletion strains, locus YPL256C, strain CLN2, stronger effect = lower value 0.956 | S. cerevisiae deletion strains, locus YPR119W, strain clb2, stronger effect = lower value 0.991 | S. cerevisiae deletion strains, locus YPR141C, strain kar3, stronger effect = lower value 0.981 | S. cerevisiae deletion strains, locus YPR163C, strain tif3, stronger effect = lower value 0.983 | S. cerevisiae deletion strains, locus YPR167C, strain met16, stronger effect = lower value 0.984 | S. cerevisiae deletion strains, strain wtn01, stronger effect = lower value 0.964 | S. cerevisiae strains, strain wild type, stronger effect = lower value 1.01
